Test results reported in PubChem BioAssay AID2806 (Sanford-Burnham Center for Chemical Genomics, 2010).
Out of some 330,000 compounds screened, about 660 (0.2%) were called active.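 Rule for the calls: active = inhibition of at least 40% at 10 µM in the primary screen; inactive = the rest.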 Only a selection was taken, and actives are over-represented in it overall.

Each molecule was assayed on intestinal alkaline phosphatase [Mus musculus] (assay: mouse intestinal phosphatase enzyme inhibition – biochemical, luminescence, uHTS, primary screen (AID 2806;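 note: plate controls were DMSO with enzyme for no effect and no enzyme wells for full effect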)). Conditions: purified mouse IAP, CDP-Star luminescence, 30 min; at 10 µM; active compounds read high.

inhibition, inactive:
Cc1cccc(-c2nc(CS(=O)CC(=O)NC(C)CCc3ccccc3)c(C)o2)c1 (stereo not given) -5%
O=[N+]([O-])/C(N=Nc1ccccc1)=N\Nc1ccccc1 -0.1%
CCCCC(=O)Nc1ccc2c(c1)C(=O)NC2=O 7%
COC(C[C@@H]1O[C@@H]1C(=O)[C@@H](C)OCc1ccccc1)OC 2.7%
C=CCNC(=S)NNC(=O)COc1c(Cl)cc(Cl)cc1Cl 2.2%
Cc1nc(CC(=O)NNS(=O)(=O)c2ccc(F)c(Cl)c2)cs1 1.6%
O=C(CS(=O)(=O)c1ccccc1)Nc1ccc(S(=O)(=O)Nc2ccccn2)cc1 6.7%
Cc1ccc(S(=O)(=O)N2CCN(CC(=O)N/N=C/c3cc([N+](=O)[O-])ccc3Cl)CC2)cc1 14.9%
C=CCN1CC(C)/C(=N\O)CC1C (stereo not given) 0.1%
COc1ccc(N2CCN(S(=O)(=O)c3cc4c5c(c3)C(C)C(=O)N5CCC4)CC2)cc1 (stereo not given) -7.1%
CC[C@]1(O)C[C@@H]2CN(CCc3c([nH]c4ccccc34)[C@@](C(=O)OC)(c3cc4c(cc3OC)N(C)[C@H]3[C@@](O)(C(=O)OC)[C@H](OC(C)=O)[C@]5(CC)C=CCN6CC[C@]43[C@@H]65)C2)C1 -16.7%
CCOc1ccc(NS(=O)(=O)c2cc(C)c(C)cc2C)cc1 -7.7%
COc1ccccc1-n1cn[nH]c1=S 1.9%
CN(CC(=O)NNC(=O)CNC(=O)c1ccccc1Cl)S(=O)(=O)c1ccc(Cl)cc1 -5.3%
CCC(=O)Nc1ccc(-c2ccc(N3CCCCC3)nn2)cc1 6.7%
Cc1cc(NC(=O)/C=C/C(=O)N(CC(=O)NC2CCCC2)c2ccc(F)cc2)no1 5.2%
O=C(Nc1ncc2c(n1)CC(c1ccco1)CC2=O)c1ccc(Cl)cc1 (stereo not given) 0.8%
CCOC(=O)c1cc(-c2ccccc2C)n(Cc2cc(C)no2)n1 -6.2%
O=C(O)C1OC(C(=O)O)C2C1C(F)(F)C2(F)F (stereo not given) -3.4%
NC(=O)NC(=O)CSc1nc2cc([N+](=O)[O-])ccc2n1-c1cccc(C(F)(F)F)c1 14.7%
Brc1cnc2ccccc2c1N1CCCCC1 -0.5%
CN1C(=O)/C(=C/c2ccco2)SC1=Nc1cccc(C(=O)O)c1 9.6%
COc1ccccc1CNC(=O)CSc1nc(=O)n(Cc2ccncc2)c2c1CCC2 -1.4%
Cc1n[nH]c(=O)c2c(NC(=O)CSc3ccccc3F)oc(C)c12 -5.6%
Nc1ccccc1Sc1cc(Cl)nnc1Cl 2.3%
O=C(CNS(=O)(=O)c1ccccc1)N1CCN(C(=O)c2ccco2)CC1 2.1%
CCN(CC)P(=O)(C(NC(=O)OC)C(F)(F)C(F)(F)C(F)(F)C(F)F)N(CC)CC (stereo not given) 1.2%
O=C(COC(=O)Cn1[nH]c(=O)c2ccccc2c1=O)Nc1c(Cl)cccc1C(F)(F)F 4.1%
N#CC(C(N)=O)=C1CCC2(CC1)OCCCCO2 -8.3%
S=C(NCc1ccco1)NCc1ccccc1Cl -1%
CCCCn1c(N)c(N(CCOC)C(=O)c2oc3ccc(OC)cc3c2C)c(=O)[nH]c1=O -5.8%
CN(c1ccccc1)S(=O)(=O)c1ccc2[nH]c(=O)[nH]c2c1 6.6%
CC1CCCCN1S(=O)(=O)CCNC(=O)c1ccccc1 (stereo not given) 8.6%
CCN(c1ccccc1)S(=O)(=O)c1ccc(N)cc1 -11.2%
COc1ccc(CNC(=O)C2CCCC2)cc1 4.3%
CCOc1ccc(N2C(=O)CN(c3cccc4ccccc34)C2=S)cc1 -14.2%
O=C(/C=C/Nc1ccc(S(=O)(=O)Nc2cnc3ccccc3n2)cc1)c1cccnc1 10%
Cc1ccc(C(=O)N/N=C/c2sc(=O)n(Cc3cccc(C(=O)O)c3)c2Cl)cc1 11.7%
O=C(Nc1nnc(CCOCCOCCc2nnc(NC(=O)c3ccco3)s2)s1)c1ccco1 0.5%
COc1ccc(OC)c(NC(=O)Cn2c(=O)oc3ccccc32)c1 -4.3%
S=c1[nH]nc2c3c4c(sc3ncn12)CCCC4 12.3%
COC(=O)CN(c1nc(C)c(Cl)c(OC)n1)S(=O)(=O)c1ccc(C)cc1 0.2%
O=C(c1ccc(Cl)cc1)N1N=C(c2ccccn2)CC1(O)C(F)(F)F (stereo not given) -4%
CCCC(=O)Nc1ccc(C(=O)NCCCn2ccnc2)cc1 -4.6%
CC(=O)c1sc(N/N=C\c2ccc(C)cc2)nc1C 10.3%
Cc1cc(-c2ccc(S(=O)(=O)N3CCc4ccccc4C3)s2)on1 4.5%
CN(/C(=N/S(=O)(=O)c1cccs1)c1ccccc1)c1ccc(O)cc1 -15.8%
Cc1ccccc1OCC(=O)N(Cc1cccc(F)c1)C1CCS(=O)(=O)C1 (stereo not given) -3.3%
OCC(O)CN(c1ccccc1)c1ccccc1 (stereo not given) 0.3%
COc1cc(/C=C/C(=O)O)cc(S(=O)(=O)Nc2ccccc2C(=O)NCCc2ccccc2)c1OC -5.2%
O=C1N[C@H](Cc2ccccc2)C(=O)N[C@H]1Cc1cn(S(=O)(=O)c2ccccc2)c2ccccc12 -8%
CCN(C[C@H]1N[C@@](CC)(C(=O)OC)[C@H]2C(=O)N(C)C(=O)[C@@H]12)C(=O)Nc1ccc(F)cc1 2.6%
CCc1sc(C(=O)N2CCN(CC(=O)Nc3cccc(F)c3)CC2)cc1C 6.1%
COc1ccccc1CCNC(=O)c1c(C)nn(CC(C)C)c1Cl 6.5%
Cc1ccccc1NC(=O)C1CCCN(C(=O)NCc2ccccc2)C1 (stereo not given) -10.1%
C=CCC(NC(=O)Cc1ccccc1)C(=O)NCCC (stereo not given) -3.3%
CCC(C)(C(=O)NC1CCCCC1)N(C)C(=O)c1ccc2c(c1)OCO2 (stereo not given) 2.8%
O=C(CCCN1C(=O)/C(=C/c2cccs2)SC1=S)Nc1ccc(O)cc1 10.9%
Cc1cc(C)c(S(=O)(=O)NCCCN2CCOCC2)cc1Br 6.6%
COc1cc(CN2CCNC(=O)C2CC(=O)NCCc2ncccc2C)cc(OC)c1 (stereo not given) 5.5%
Cc1ccccc1CN1CCC(C(=O)Nc2ccc(Oc3cccnc3)cc2)CC1 -39.6%
CC(C)OC(=O)c1cc(NC(=O)C2C3CCC(O3)C2C(=O)O)cc(C(=O)OC(C)C)c1 (stereo not given) 7.3%
COc1ccc(OC)c(-c2csc(NC(=O)COC(=O)C3CC3)n2)c1 6.9%
Cc1c(CC(=O)NCC(=O)NCC(=O)O)c(=O)oc2cc3oc4c(c3cc12)CCCC4 3.6%
Cc1cccc(OCC(O)Cn2c(N3CCCCC3)nc3c2c(=O)[nH]c(=O)n3C)c1 (stereo not given) -1.1%
CCCCNc1ccc(C(=O)Nc2cccc(C)n2)cc1[N+](=O)[O-] 15.5%

inhibition, active:
CCN(c1ccccc1)S(=O)(=O)c1ccc2[nH]c(=O)[nH]c2c1 52.1%
c1ccc(CSc2nnc(-c3ccco3)c(-c3ccco3)n2)cc1 49%
COc1ccccc1-n1c(-c2cc(-c3ccco3)[nH]n2)n[nH]c1=S 57.8%
O=C(CCCN1C(=O)/C(=C/c2ccco2)SC1=S)Nc1ccccc1 47.8%
